Sampled rows, rich in hits. Any-hit rate of the full collection: about 7.1%.
MARV entry inh: Marburg virus entry inhibition; Potency, µM (doses to about 49.2 µM), inactives show at the top dose activity change, negative = inhibition, actives largely listed as inhibitors; 18,000 compounds, 6.5% hits; Marburg virus pseudotype entry/binding inhibition, cell-based
Lassa entry: Lassa virus entry inhibition; Lassa virus pseudotyped entry inhibition, cell-based qHTS; Potency, µM (titrated, usually from 49.2 µM), inactives show top-dose activity change, negative = inhibition, most hits filed as inhibitors; 18,000 compounds, 4.1% hits; AID 720533
* = called active by the depositor; ? = inconclusive; nt = no result given; ! = repeats disagree; [ ] = remark or other dose. Calls come from the whole dose curve; tested in HEK293 cells. % is set by controls: 0 for no effect and ±100 for the full control effect; potency is the fitted concentration of half-maximal effect.

SMILES	MARV entry inh	Lassa entry
CC(C)=CCCC1(C)C=Cc2c(O)c3c(c(CC=C(C)C)c2O1)OC12C(=CC4CC1C(C)(C)OC2(C/C=C(/C)C(=O)O)C4=O)C3=O (configuration not stated)	2.8µM*	5µM*
COc1ccc2[nH]c(C(=O)c3ccccc3)cc2c1	3.2µM*	-9%
Cc1c2c(c(O)c3c(O)cccc13)C(=O)O[C@H]2C1C(N(C)C)C(O)=C(C(N)=O)C(=O)[C@H]1O (some centres not stated)	8.9µM*	-1%
CCN(CCCc1ccccc1)CCCc1ccccc1	8.9µM*	?
C[C@H]1CN(C2CCCCC2)C(=O)[C@H]1CC(=O)Nc1ccc(Br)cc1	9%	nt
C[C@@H]1CC2CCCC2[C@]2(O1)C(=O)Nc1ccccc12 (some centres not stated)	-4%[8.59 µM]	26%[8.59 µM]
C[C@@H]1N[S+](=O)([O-])c2cc(Cl)ccc2O[C@H]1c1ccccc1	-3%	7%
O=C(/C=C/c1ccc(O)c(O)c1)c1ccc(O[C@@H]2O[C@H](CO)[C@@H](O)[C@H](O)[C@H]2O)c(O)c1O	3.2µM*	2%
ClC1=C(Cl)C(Cl)(C2(Cl)C(Cl)=C(Cl)C(Cl)=C2Cl)C(Cl)=C1Cl	3.2µM*	?
CCN1C(=NCc2cccc(Cl)c2)NC(c2cccc(C(F)(F)F)c2)C(C(=O)OC)=C1C (configuration not stated)	-25%[8.59 µM]	?
NCCc1ccccn1	16%	-3%
COc1ccc2c3c(c(=O)oc2c1)[C@H]1O[C@](c2ccsc2)(Cc2cc(C#N)ccc21)O3	-14%[8.59 µM]	-8%[8.59 µM]
O=C(NN=C1C[C@@H](O)[C@H](O)[C@H]2[C@@H]3C(=O)N(C[C@@H]4CCCO4)C(=O)[C@@H]3CC[C@@H]12)OCc1ccccc1	-5%[8.59 µM]	nt
C[C@H]1C=CCC(=O)NCc2cccc(c2)CNC(=O)N[C@@H]1c1ccccc1	?	7%[8.59 µM]
CN1C2CCC1CC(OC(=O)C(O)c1ccccc1)C2 (configuration not stated)	1%	-1%
C[C@H](N)[C@H](O)c1ccc(O)c(O)c1	5µM*	?
CC[N+](CC)(CC)CCOc1cccc(OCC[N+](CC)(CC)CC)c1OCC[N+](CC)(CC)CC	14%	-3%
CC(C)CON=C1C[C@@H](O)[C@@H](O)[C@@H]2[C@H]3C(=O)N(C[C@@H]4CCCO4)C(=O)[C@@H]3CC[C@@H]12	10%[8.59 µM]	-10%[8.59 µM]
COc1ccc(CN2CCNCC2)c(OC)c1OC	9%[17.8 µM]	0%[17.8 µM]
COc1cc2c(c(OC)c1)[C@H](C=Cc1ccccc1)[C@@H]([C@H](O)CO)OC2	17%[8.59 µM]	1%[8.59 µM]
CC(C)COC[C@H](CN(Cc1ccccc1)c1ccccc1)N1CCCC1	6.3µM*	-24%[17.8 µM]
COc1ccc2c(c1)CO[C@H]([C@H](O)CO)[C@H]2C=CC#Cc1ccc(C(C)(C)C)cc1	-9%[8.59 µM]	-14%[8.59 µM]
CCCC=Cc1ccc(CN2C(C)C(=O)N(Cc3cn(Cc4ccco4)nn3)CCS2(=O)=O)cc1 (configuration not stated)	?	-2%
C[C@@H]1[C@@H](c2ccccc2)c2cc3ccccc3nc2-c2nc3ccccc3cc2[C@H]1C(=O)N1CCCC1	25%[8.59 µM]	52%[8.59 µM]
CNCCCN1c2ccccc2CCc2ccccc21	7.9µM*	?
SMILES	MARV entry inh	Lassa entry
Cn1ccc2c(C=Cc3ccc(F)cc3)cc3c(c21)C1CCC3O1 (configuration not stated)	-20%	0%
CCOc1ccc(C=C2SC(=O)N(CCN)C2=O)cc1	11µM*	13µM*
NS(=O)(=O)c1ccc(N=Nc2c(O)[nH]c3ccc(C(=O)NCCCn4ccnc4)cc23)cc1	-12%	?
CCCOC(=O)c1ccc(O)cc1	15%[107 µM]	-16%[107 µM]
CCOC(=O)C1=CN(CCC=C(C)C)C(=O)NC1c1ccccc1 (configuration not stated)	7%[8.59 µM]	-16%[8.59 µM]
O=S1(=O)CC(N2CC=CC2)CN1Cc1cn(Cc2ccc(C(F)(F)F)cc2)nn1 (configuration not stated)	18%	7%
C[C@@H]1[C@@H](c2ccccc2)Oc2c(Cl)cccc2S(=O)(=O)N1Cc1cccc(Cl)c1	16%	-10%
CCN[C@H](C)Cc1cccc(C(F)(F)F)c1	-24%[107 µM]	-14%[107 µM]
CC(NCCc1ccc(O)cc1)C(O)c1ccc(O)cc1 (configuration not stated)	7%	-23%
CC[N+](CC)(CCCNC1=CC(=O)C(NCCC[N+](CC)(CC)Cc2ccccc2)=CC1=O)Cc1ccccc1	1%	-1%
CCOC(=O)C1=C(C)NC(C)=C(C(=O)OC)C1c1cccc([N+](=O)[O-])c1 (configuration not stated)	14µM*!	?
C[C@H]1[C@H](c2ccccc2)Oc2cc(Br)ccc2S(=O)(=O)N1Cc1cccc(Cl)c1	-34%	11%
COC(=O)c1ccc(CN2C(=O)[C@]3(OCCC=C[C@@H]3C)c3cc(OC)ccc32)cc1	-23%[8.59 µM]	8%[8.59 µM]
COC(=O)CC=C1c2ccccc2[C@@H](NC(=O)OC)[C@@H]1C	20%[8.59 µM]	-21%[8.59 µM]
CCCC[C@]12Cc3c(ccc4ccccc34)[C@H](O1)C1=C(O2)C(=O)c2ccccc2C1=O	22%[8.59 µM]	14%[8.59 µM]
COc1cc(Nc2c(C#N)cnc3cc(OCCCN4CCN(C)CC4)c(OC)cc23)c(Cl)cc1Cl	7.1µM*	?
CN(C)c1ccc(-c2nc(N(C)Cc3ccco3)c3ccccc3n2)cc1	?	29%
O=S(=O)(O)c1ccc2c(c1)-c1nc-2nc2[nH]c(nc3nc(nc4[nH]c(n1)c1ccc(S(=O)(=O)O)cc41)-c1ccc(S(=O)(=O)O)cc1-3)c1ccc(S(=O)(=O)O)cc21	1.3µM*	?
CCCCCCCCOC(=O)c1ccccc1C(=O)OCCCCCCCC	-8%	-15%
COc1ccc(O[C@@H]2[C@H](O)CO[C@@H]2C=CC#Cc2ccccc2)cc1	8%[8.59 µM]	-28%[8.59 µM]
CCOc1ccc(C(=O)OCCN(CC)CC)cc1	-7%	-11%
CC[C@]1(O)CC2CN(CCc3c([nH]c4ccccc34)[C@@](C(=O)OC)(c3cc4c(cc3OC)N(C)[C@H]3[C@@](O)(C(N)=O)[C@H](O)[C@]5(CC)C=CCN6CC[C@]43[C@@H]65)C2)C1 (some centres not stated)	?	-34%
FC(F)(F)c1cc(NC(=S)NC(c2ccccc2)c2ccccc2)cc(C(F)(F)F)c1	?	-44%
CC#C[C@H](C)[C@@H](OCOC)[C@H](C[C@H](C)Cc1cc(Br)cc(OCc2ccccc2)c1OC)OC	-10%[8.59 µM]	-3%[8.59 µM]
CC(C)[C@H](NC(=O)OCc1ccccc1)C(=O)N[C@H](C=O)Cc1ccccc1	?	-5%
SMILES	MARV entry inh	Lassa entry
CN(CCc1ccc(Cl)c(Cl)c1)[C@@H]1CCCC[C@@H]1N1CCCC1	7.9µM*	?
C[C@@H]1CC[C@H]2C(=O)N3[C@@H](CC[C@@H](C)[C@@H]3c3ccc(-c4ccco4)cc3)C(=O)N2[C@@H]1c1ccc(-c2ccco2)cc1	-2%[8.59 µM]	-1%[8.59 µM]
CCCCCN=c1ccn(Cc2ccccc2)c2ccccc12	14µM*	20µM*
O=c1cc(-c2ccccc2)oc2cc(O[C@@H]3O[C@H](CO)[C@@H](O)[C@H](O)[C@H]3O)c(O)c(O)c12	3.5µM*	-22%
CC(C)CN[S+](=O)([O-])c1ccc(Br)cc1N1CCC[C@H]1CO	14%	15%
C=CCCCN1C(=O)NC(c2ccccc2)C(C(=O)OC)=C1C (configuration not stated)	-29%[8.59 µM]	3%[8.59 µM]
COc1cc(C(=O)OC2C[C@H]3CC[C@@H](C2)N3C)ccc1O (some centres not stated)	5%[17.8 µM]	2%[17.8 µM]
COC(=O)N[C@@H](c1cccc(F)c1)[C@]1(C(=O)OC)CCCC1=O	3%[8.59 µM]	4%[8.59 µM]
COc1cccc([C@H]2Oc3ccc(OC)cc3C(=NO[C@H](C)CN3CCCc4nc(C)c(C)cc43)[C@H]2O)c1	?	6%[8.59 µM]
COC(=O)C1=C(C)NC(C)=C(C(=O)OCCNCc2ccccc2)C1c1cccc([N+](=O)[O-])c1 (configuration not stated)	11µM*	?
COc1ccccc1CNc1ncncc1-c1ccc(N(C)C)cc1	-19%	-9%
COc1ccc(CN2CCCC(c3nc(-c4ccncc4)ncc3-c3ccccc3C)C2)c(OC)c1 (configuration not stated)	3.5µM*	18µM*

Bioassay records: PubChem, National Center for Advancing Translational Sciences (NCATS)
